Assay results reported in PubChem BioAssay (NCI).
The panel holds about 83,000 compounds, 20% with a hit somewhere; the sample as a whole holds those more often.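 Interpretation: 100, growth as untreated; towards 0, rising growth inhibition; 0, no net growth; 0 to -100, cell death. Compounds scoring below 10 were considered active.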 Unmarked numbers belong to inactive results. Activity calls are given as the source filed them.

Key:
Test in all cases: NCI-60 one-dose screen, 48 h (100 = growth as untreated, 0 = no growth, -100 = all killed)
[1] = system: A549/ATCC NSCLC; conditions: 10 µM unless noted
[2] = system: DU-145 prostate; conditions: 10 µM unless noted
[3] = system: K-562 leukemia; conditions: 10 µM unless noted
[4] = system: RXF 393 renal; conditions: 10 µM unless noted
[5] = system: UACC-257 melanoma; conditions: 10 µM unless noted
[6] = system: HT29 colon; conditions: 10 µM unless noted
[7] = system: SNB-75 CNS; conditions: 10 µM unless noted
[8] = system: PC-3 prostate; conditions: 10 µM unless noted
[9] = system: SK-MEL-5 melanoma; conditions: 10 µM unless noted
[10] = system: UACC-62 melanoma; conditions: 10 µM unless noted
[11] = system: SK-MEL-2 melanoma; conditions: 10 µM unless noted
[12] = system: ACHN renal; conditions: 10 µM unless noted
[13] = system: A498 renal; conditions: 10 µM unless noted
[14] = system: HL-60(TB) leukemia; conditions: 10 µM unless noted
[15] = system: MOLT-4 leukemia; conditions: 10 µM
[16] = system: OVCAR-8 ovarian; conditions: 10 µM unless noted
[17] = system: OVCAR-5 ovarian; conditions: 10 µM unless noted
[18] = system: HS 578T breast; conditions: 10 µM unless noted
[19] = system: NCI/ADR-RES ovarian; conditions: 10 µM unless noted
[20] = system: T-47D breast; conditions: 10 µM unless noted

SMILES	growth [1]	growth [2]	growth [3]	growth [4]	growth [5]	growth [6]	growth [7]	growth [8]	growth [9]	growth [10]	growth [11]	growth [12]	growth [13]	growth [14]	growth [15]	growth [16]	growth [17]	growth [18]	growth [19]	growth [20]
CCC(/C=C(C)/C=C/C(=O)c1c(O)c(-c2ccc(O)cc2)c[nH]c1=O)CO (stereo not given)	90.2%	9.29% (active)	7.07% (active)	104%	92.4%	107%	91.3%	27.7%	99.9%	99.8%	88.7%	104%	70.9%	4.76% (active)	31.5%	92.4%	134%	83.8%	96.2%	92.6%
CC(=O)N(C)C1=Nc2ccc(Cl)cc2C(c2ccccc2)=[N+]([O-])C1	106%	115%	109%	109%	95.7%	104%	95.9%	91%	105%	93.7%	95.8%	98.7%	106%	135%	101%	102%	102%	111%	111%	94.9%
CC(CC(C#N)(c1ccccc1)c1ccccc1)N1CCOCC1 (stereo not given)	95.6%	105%	83.5%	112%	106%	106%	104%	90.4%	102%	80.4%	101%	102%	88.8%	86.4%	82.3%	108%	89.5%	111%	106%	90%
